The full list was thinned out, with hits kept by preference.
HT1080NT lethal: kills 2HG-producing HT-1080-NT fibrosarcoma cells; HT-1080-NT fibrosarcoma viability, CellTiter-Glo ATP luminescence, 48 h; Potency, µM (top dose mostly 46.1 µM), for inactives: top-dose activity, negative = less viability, actives largely listed as cytotoxic; 360,000 compounds, 1.6% hits; AID 686970;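 further: NT is the 2HG producing partner of a matched IDH1 knockdown line; potency means the concentration at half of the fitted maximal effect; 0% = DMSO-treated cells and -100% = media-only wells without cells; nearly all actives have a fitted effect of over 55% in size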
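HT-1080-NT; 750 cells/well; 5% FBS RPMI; 48 h compound, 37 degrees C; CellTiter-Glo luminescence; curve fitting and curve-class assignment.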
HT1080 IDH1KD tx: toxicity to HT-1080 IDH1 knockdown cells (counter line); AID 686971; 360,000 compounds, 2% hits; Potency, µM (doses to about 46.1 µM), for the others: top-dose activity, negative = toxicity, most hits filed as cytotoxic; HT-1080 IDH1 knockdown viability, ATP luminescence, 48 h;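 further: potency means the concentration at half of the fitted maximal effect; 0% = DMSO wells and -100% = cell-free medium wells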
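HT-1080-IDH1KD cells (IDH1 knocked down), 750/well in RPMI with 5% FBS, treated with compound 48 h at 37 degrees C. Viability by CellTiter-Glo luminescence, normalised to DMSO and no-cell wells; concentration-response curves classed.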
DT40 TDP1 no CPT: qHTS for Inhibitors of human tyrosyl-DNA phosphodiesterase 1 (TDP1): qHTS in cells in absence of CPT; Potency, µM (series often up to 46.2 µM), for inactives: at the top dose activity change, negative = growth inhibition, hits mostly inhibitors; DT40 Tdp1-/- hTDP1 cells, no CPT, ATP luminescence, 48 h; 420,000 compounds, 15% hits; further: potency means the concentration at half of the fitted maximal effect; nearly all actives have a fitted effect of over 55% in size
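Readout: luminescence from CellTiter-Glo after 30 min in the dark at RT. Cells: DT40 Tdp1-/- with stable hTDP1, 400/well. Exposure: compounds alone, ≥48 hr, 37 °C.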
12-LOX inh: inhibitors of human 12S-lipoxygenase ALOX12. P18054. purified 12hLO, xylenol orange hydroperoxide absorbance. Potency, µM (series often up to 108 µM), inactives show top-dose activity change, negative = inhibition, usual class: inhibitors. 580,000 compounds, 1.1% hits. AID 1671190; further: potency means the concentration at half of the fitted maximal effect
Target sequence (P18054 whole entry, looked up): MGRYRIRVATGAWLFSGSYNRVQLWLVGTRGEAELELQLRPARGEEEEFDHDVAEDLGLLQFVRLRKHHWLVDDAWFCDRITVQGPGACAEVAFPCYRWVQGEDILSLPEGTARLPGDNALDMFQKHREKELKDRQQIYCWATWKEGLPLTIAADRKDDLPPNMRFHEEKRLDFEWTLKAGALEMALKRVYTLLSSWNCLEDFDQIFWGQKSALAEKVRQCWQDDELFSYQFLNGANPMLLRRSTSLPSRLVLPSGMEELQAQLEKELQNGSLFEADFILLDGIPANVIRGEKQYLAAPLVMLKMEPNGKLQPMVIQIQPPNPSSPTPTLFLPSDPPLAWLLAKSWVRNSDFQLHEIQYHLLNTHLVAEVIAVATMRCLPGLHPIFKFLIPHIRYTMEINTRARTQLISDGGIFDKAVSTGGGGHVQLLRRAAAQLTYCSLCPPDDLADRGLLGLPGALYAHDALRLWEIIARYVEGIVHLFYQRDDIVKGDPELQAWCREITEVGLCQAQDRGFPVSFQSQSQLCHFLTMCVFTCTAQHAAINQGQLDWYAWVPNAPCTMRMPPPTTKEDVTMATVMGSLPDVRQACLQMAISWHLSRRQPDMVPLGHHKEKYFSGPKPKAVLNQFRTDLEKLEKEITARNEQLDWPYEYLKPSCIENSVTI
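Hydroperoxide product was detected by ferrous iron/xylenol orange as the 573 to 405 nm absorbance ratio. Arachidonic acid at 40 uM (final) was turned over for 30 min at room temperature by 150 nM human 12hLO, pH 7.0 Hepes buffer, after 15 min compound preincubation.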
IL-1B inflam inh: inhibitors of inflammasome signaling (IL-1 beta secretion) | 360,000 compounds, 4.7% hits | activity change, % at 57.5 µM | THP-1 LPS/ATP IL-1B secretion, AlphaLISA, 16 h; hits give low values | AID 743279; in the data active means activity change below about -50%; inconclusive means mostly about -30% to -49%
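THP-1 cells pretreated 1 hr with compounds (up to 57.5 uM final), then stimulated with LPS (250 ng/mL final) plus ATP (1.25 mM final); secreted IL-1B measured by AlphaLISA after 16 hr, decreased signal indicating inhibition.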
DT40 TDP1 CPT: growth inhibition of DT40 Tdp1-/-;hTDP1 cells with camptothecin (screen for TDP1 inhibitors). chicken DT40 Tdp1-/-;hTDP1 cells + 20 nM CPT, ATP luminescence, 48 h. Potency, µM (doses to about 46.2 µM), for inactives: top-dose activity change, negative = growth inhibition, usual class: inhibitors. 420,000 compounds, 12% hits. AID 686979; further: potency means the concentration at half of the fitted maximal effect; nearly all actives have a fitted effect of over 55% in size
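Chicken DT40 Tdp1-/- cells stably complemented with human TDP1 were seeded at 400 cells/well in medium containing 20 nM camptothecin, exposed to pin-transferred compounds, and grown at 37 °C for at least 48 hr. Viability was read as ATP luminescence.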
The depositor's hits bear a star; i = inactive; ? = inconclusive; / = no result given; [ ] = remark or other dose. Unless noted, the call rests on the fitted dose curve; in most records, active means well fitted curve in the direction sought with a large enough effect; inconclusive means small, poorly fitted or top-dose-only effect, or another doubt; inactive means no such curve, though single readings can be large; an effect the other way counts as inactive or inconclusive. Unless noted, on the % scale 0 is the no-effect control and ±100 the full control effect.

SMILES | HT1080NT lethal | HT1080 IDH1KD tx | DT40 TDP1 no CPT | 12-LOX inh | IL-1B inflam inh | DT40 TDP1 CPT
CCOc1ccc(CNC(=O)C2CCCN(S(=O)(=O)N(C)c3ccc(F)cc3)C2)cc1OC (centres undefined) | / | / | 13µM* | ? | / | 15µM*
CC(C)N1CCOC[C@H]1c1ncc(-c2ccc(OC(F)(F)F)cc2)[nH]1 | / | / | / | 27%[176 µM] | / | /
C/C(=N\NC(=O)c1c(Cl)c(C)nn1C)c1cccc(NC(=O)c2cccc(F)c2)c1 | -3% | -1% | 23µM* | 278% | i | ?
Cc1ccc(-c2[nH]c3ccccc3c2SCCNC(=O)c2ccc(S(=O)(=O)N(C)C)cc2)cc1 | / | / | 5.8µM* | -28% | / | 5.8µM*
COc1ccc(C2CC(c3ccccc3Cl)Nc3ncnn32)cc1OC (centres undefined) | -1% | 9% | ? | 0% | -3 | -28%
CCCCCN1C(C(=O)c2ccccc2)=C(NC(=O)c2ccc(OC)c(OC)c2)c2ccccc2S1(=O)=O | / | / | 16µM* | -13% | / | 21µM*
O=C(Nc1nc2ccc(Cl)cc2s1)C1CC1 | -11% | -5% | ? | ? | 25 | -27%
COc1ccc(C2SCCN2S(=O)(=O)c2ccc(C)cc2)cc1OC (centres undefined) | / | / | / | -15% | / | /
Cc1ccc(Cn2c(CNC(=O)c3ccccc3Br)nc3cccnc32)cc1 | / | / | 16µM* | -13% | / | ?
CCc1ccc2[nH]c3nc(SCC(=O)NNC(=O)c4ccc(C(C)(C)C)cc4)nnc3c2c1 | 5% | -4% | 16µM* | -11% | -59* | 21µM*
CC1CCCCN1C(=O)C1COC2(CCN(C(=O)c3ccco3)CC2)N1C(=O)c1ccccc1 (centres undefined) | / | / | / | 16% | / | /
COc1cc(C2NC(=S)NC3=C2CCc2ccccc23)cc(OC)c1OC (centres undefined) | 5% | 0% | ? | ? | 45 | -12%
Cn1nc(C(=O)OCC(=O)N2c3ccccc3NC(=O)C2(C)C)c2ccccc2c1=O | / | / | / | -25% | / | /
CN1CCN(c2c([N+](=O)[O-])cnc3ccc(Br)cc23)CC1 | / | / | / | -2% | / | /
COc1ccc(-c2cccc(CCC(=O)N3CCN(c4cc(C)ccc4C)CC3)c2)cc1 | -4% | -1% | ? | -5% | 4 | ?
C=C(C)COc1ccc2c(=O)c(Oc3ccc(C(=O)OCC)cc3)coc2c1 | / | / | / | 7% | / | /
CCn1c(N2CCN(S(=O)(=O)c3ccccc3C(F)(F)F)CC2)nc2ccccc21 | ? | -26% | 16µM* | ? | -52* | ?
CCN(CC)C1=NC(=O)C(CC(=O)Nc2cccc(C(=O)NCCc3ccccc3OC)c2)S1 (centres undefined) | / | / | / | 1.1µM* | / | /
CCOC(=O)c1c(NC(=O)CCS(=O)(=O)c2ccccc2)sc2c1CCN(C(C)C)C2 | 10% | 11% | 4.1µM* | 463% | -80* | 4.1µM*
CCCOC(=O)C1=C(C)NC2=C(C(=O)CCC2)C1c1cccc(O)c1 (centres undefined) | / | / | / | 29% | / | /
Cn1nc(-c2ccc(OCC(=O)Nc3ccccc3)cc2)c2ccccc2c1=O | 1% | -1% | 26µM* | -3% | -13 | 23µM*
Cc1cccc(OCc2nc(CC(=O)Nc3ccc(C)cc3C)cs2)c1 | / | / | ? | -29% | / | 15µM*
CN(C)/C=N/c1c(C#N)cnn1-c1ccccc1 | 0% | 6% | -20% | 18% | 14 | -2%
CCOc1cc(/C=N/NC(N)=O)cc(Br)c1OCC(=O)Nc1ccccc1C | -22% | -25% | ? | 0% | 2 | ?
COc1ccc(S(=O)(=O)N(C)C[C@H]2OCCCC[C@H](C)Oc3ccc(NC(=O)Nc4ccc(F)cc4)cc3C(=O)N([C@H](C)CO)C[C@H]2C)cc1 | -16% | -14% | -11% | -3% | -9 | ?
SMILES | HT1080NT lethal | HT1080 IDH1KD tx | DT40 TDP1 no CPT | 12-LOX inh | IL-1B inflam inh | DT40 TDP1 CPT
CSc1ccc(CNC(=O)c2ccc(NC(=O)c3nsc4ccccc34)cc2)cc1 | / | / | ? | -2% | / | ?
COc1ccccc1CNC(=O)CN1C(=O)CSc2ccc(S(=O)(=O)N3CCCCC3)cc21 | / | / | 21µM* | -10% | / | ?
COc1ccc(NS(=O)(=O)c2ccc(N3CCCC3)c(N)c2)cc1 | -21% | ? | 4.6µM* | -5% | -16 | 5.2µM*
CCOC(=O)C1=C(C)NC2=C(C(=O)C(C(=O)OCC)C(c3ccco3)C2)C1c1ccccc1C (centres undefined) | / | / | 22µM* | / | / | 20µM*
COc1cc(CC(=O)OCc2ccccc2C#N)ccc1C | / | / | / | 34% | / | /
O=C(CCC1N=C2c3ccccc3N=C(SCc3cccc(F)c3)N2C1=O)NCc1ccc(F)cc1 (centres undefined) | / | / | 18µM* | -29% | / | ?
O=C(Cc1ccc(Cl)cc1)Nc1cc(S(=O)(=O)N2CCOCC2)ccc1N1CCCC1 | -1% | 24% | ? | -25% | -10 | -30%
O=[N+]([O-])c1ccc(O)c(/C=N\N=C2c3ccccc3-c3ccccc32)c1 | -17% | -7% | 12µM* | 10% | -23 | 23µM*
CCOc1ccc2nc(SCC(=O)NCc3ccc(OC)c(OC)c3)[nH]c2c1 | 5% | 3% | ? | 10% | -7 | 15µM*
COc1ccc(NC(=O)COc2ccccc2Cl)cc1S(=O)(=O)N1CCCCC1 | -12% | -10% | -15% | ? | -9 | ?
O=[N+]([O-])c1ccc(Cl)c(/C=N/n2c(-c3ccncc3)n[nH]c2=S)c1 | -7% | ? | ? | ? | 39 | 18µM*
COc1ccc(O)c(C(=O)c2cc(C(=O)NCCc3ccccc3)c(=O)n(CCc3ccccc3)c2)c1 | 3% | 1% | 15µM* | -19% | -14 | 18µM*
COc1ccccc1CNC(=O)c1cc2sccc2n1Cc1ccc(F)cc1 | / | / | 23µM* | -18% | / | 21µM*
O=C1CCCC2=C1C(c1ccccc1Cl)CC(=O)N2c1ccccc1F (centres undefined) | / | / | / | -4% | / | /
Cc1nc2sc3c(c2c2nc(C(=O)NCCN(C)C)nn12)CCC3 | / | / | / | 6% | / | /
COc1ccc(-c2csc3ncn(-c4ccccc4)c(=O)c23)cc1OC | -10% | -14% | -18% | 5% | 12 | -2%
Cc1nn(C)c(C)c1Nc1ccc(N2C(=O)C3CC=CCC3C2=O)cc1[N+](=O)[O-] (centres undefined) | 0% | -22% | ? | -4% | 47 | ?
CCC(CC)C(=O)Nc1cc(C)ccc1C | / | / | / | 69% | / | /
COc1ccc(OC)c(NC(=O)COC(=O)c2ccc(C)s2)c1 | / | / | / | 4% | / | /
COC(=O)C(Cc1ccccc1)NC(=O)c1cccc(S(=O)(=O)N(C)C)c1 (centres undefined) | 22% | 22% | -5% | -28% | -89* | -1%
CC(C)(C)C1CCC(=NNc2ccc(S(N)(=O)=O)cc2[N+](=O)[O-])CC1 (centres undefined) | ? | 18µM* | 21µM* | -26% | -87* | 16µM*

Source: PubChem
